# From PubChem BioAssay
# Compounds with a hit are over-represented: about 5.7% of the library has one in this group of screens.
# TGFb inhibitor = qHTS for Inhibitors of TGF-b. HepG2 CAGA-GFP TGF-b/SMAD3 reporter, GFP fluorescence, 18 h; TGF-beta stimulated, 500 pg/mL final. Potency, µM (titrated, usually from 46.1 µM), inactives show at the top dose activity, negative = inhibition, usual class: inhibitors. actives 1.2% (n = 410,000). AID 588855, 2011; also: potency is read from the fitted curve at half-maximal effect; % is scaled to controls: 0 for no effect and ±100 for the full control effect; nearly all actives have a fitted effect of over 65% in size
#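 Inhibition of TGF-beta-driven CAGA-GFP reporter expression in HEPG2 cells is measured by cellular GFP fluorescence after 18 h stimulation with 500 pg/mL recombinant TGF-beta in 1% FBS medium at 37 degrees C.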
# S2 tox = Viability Counterscreen for Primary qHTS for Inhibitors of ATXN expression | actives 0.49% (n = 400,000) | AID 651635, 2014 | S2 cells (HEK-293 line with an ATXN2-luciferase reporter) viability, CellTiter-Fluor protease fluorescence, 24 h | Potency, µM (top dose mostly 56.7 µM), actives largely listed as cytotoxic; also: potency is read from the fitted curve at half-maximal effect; nearly all actives have a fitted effect of over 40% in size
# IL-1B inflam inh = qHTS for Inhibitors of Inflammasome Signaling: IL-1-beta AlphaLISA Primary Screen; THP-1 LPS/ATP IL-1B secretion, AlphaLISA, 16 h; active compounds read low; activity change, % at 57.5 µM; actives 4.7% (n = 360,000); AID 743279, 2014; in the data active = activity change below about -50%; inconclusive = mostly about -30% to -49%; also: % is scaled to controls: 0 for no effect and ±100 for the full control effect
#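 THP-1 cells pretreated 1 hr with compounds (up to 57.5 uM final), then stimulated with LPS (250 ng/mL final) plus ATP (1.25 mM final); secreted IL-1B measured by AlphaLISA after 16 hr, decreased signal indicating inhibition.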
# HepG2 tox = qHTS for Inhibitors of TGF-b: Cytotox Counterscreen; HepG2 CAGA-GFP viability, ATP luminescence, 18 h; Potency, µM (doses to about 46.1 µM), for the others: top-dose activity change, negative = cytotoxicity, usual class: cytotoxic; actives 0.76% (n = 410,000); AID 588856, 2011; also: potency is read from the fitted curve at half-maximal effect
#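 HepG2 CAGA-GFP cells (1000/well, DMEM with 1% FBS) received compound, then TGF-beta at 500 pg/mL final, and were incubated 18 hours at 37 degrees C. Viability was read by CellTiter-Glo luminescence. Media-only wells were set as complete cell-killing and DMSO as no toxicity.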
# ATXN2 expr inh = Primary qHTS for Inhibitors of ATXN expression; Potency, µM (series often up to 57 µM), without a hit: top-dose activity change, negative = inhibition, usual class: inhibitors; actives 0.72% (n = 360,000); AID 1745845, 2022; HEK-293 ATXN2-luciferase reporter, luminescence, 24 h; also: potency is read from the fitted curve at half-maximal effect; % is scaled to controls: 0 for no effect and ±100 for the full control effect; nearly all actives have a fitted effect of over 55% in size
#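 qHTS (up to 57 uM final) was run with 24 h compound exposure of reporter cells at 37 °C. Each well was multiplexed: SteadyGlo luminescence measured ATXN2-luciferase expression after a fluorogenic Gly-Phe-AFC viability readout (25 uM final).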
# * = called active by the depositor; i = inactive; ? = inconclusive; nt = no result shown. Unless noted, calls follow the shape of the dose curve; as a rule, active = well fitted curve in the direction sought with a large enough effect; inconclusive = small, poorly fitted or top-dose-only effect, or another doubt; inactive = no such curve, though single readings can be large; an effect the other way counts as inactive or inconclusive.
SMILES,TGFb inhibitor,S2 tox,IL-1B inflam inh,HepG2 tox,ATXN2 expr inh
CCOC(=O)N1CCc2c(sc3c2c(=O)n(CCc2ccccc2)c(=O)n3Cc2c(F)cccc2Cl)C1,-11%,nt,nt,-3%,nt
CCN(CC)CCC(c1ccc(N(C)C)cc1)c1c(OC)cc(OC)c2ccc(=O)oc12 (centres undefined),-4%,10µM*,-2,-2%,3%
c1ccc(-c2noc(-c3ccc4ccccc4c3)n2)nc1,0%,i,15,-57%,2.2µM*
CC(=O)C1=C(C)OC(N)=C(C#N)C1c1cc([N+](=O)[O-])ccc1Cl (centres undefined),?,i,-62*,6.3µM*,-24%
Cc1ccc(CN2CCN(/N=C/c3ccc(Cl)c([N+](=O)[O-])c3)CC2)cc1,5%,i,-74*,-18%,-17%
CCOC(=O)c1cnc2ccc(OCC)cc2c1N1CCN(c2ccccc2F)CC1,11µM*,?,nt,-27%,0%
O=C(Cn1cc(C(=O)c2ccncc2)c(=O)c2cc(F)ccc21)Nc1ccc(Cl)cc1,?,nt,nt,-14%,nt
Cc1cc(NS(=O)(=O)c2ccc(NC(=O)c3ccc([N+](=O)[O-])s3)cc2)nc(C)n1,?,?,-53*,-26%,-14%
O=S(=O)(c1ccc(Cl)cc1)N1CCN(c2nc(-c3ccccc3)nc3ccccc23)CC1,11%,nt,nt,-3%,nt
CCCCCCCN1C2=NCCCN2c2ccccc21,?,i,-72*,-38%,-43%
O=C(Nc1cccc(-c2cccc(Cl)c2)c1)C1CCN(CC2CCOC2)CC1 (centres undefined),?,i,-25,-90%,-23%
Brc1ccc(Oc2nnnn2-c2ccccc2)cc1,-3%,i,?,-27%,9%
O=C(Nc1ccc(F)cc1)c1nc2c(nnn2Cc2cccc3ccccc23)c(=O)[nH]1,9%,i,-98*,-22%,-2%
O=C(NCC1CCCCN1)c1cc(OCC(F)(F)F)ccc1OCC(F)(F)F (centres undefined),-105%,i,-73*,-30%,-2%
CN(Cc1ccccc1)/[N+]([O-])=N/Oc1ccc([N+](=O)[O-])cc1[N+](=O)[O-],?,nt,nt,-95%,nt
COc1ccc(/C=N/n2c(=S)n(C)c3ccccc32)cc1OC,5%,?,-18,-11%,-10%
O=C(CC(O)c1ccncc1)c1ccccc1O (centres undefined),?,?,-63*,-44%,-22%
O=C(Cc1cccs1)Nc1nc(-c2ccccc2)cs1,1%,i,-70*,-33%,17%
COc1ccc(/C=C(\C#N)C(=O)NC(C)c2ccccc2)cc1O (centres undefined),0%,i,-87*,-23%,2%
COc1cc(CNc2ccc3[nH]c(=O)[nH]c3c2)ccc1OCc1ccc(Cl)cc1,11µM*,?,-2,-54%,4%
Cc1ccc(Cn2nnc3c(=O)[nH]c(C4CCN(S(=O)(=O)c5ccc(C)cc5)CC4)nc32)cc1,?,i,?,-1%,0%
Cc1ccc(S(=O)(=O)c2ncccc2[N+](=O)[O-])cc1,2.5µM*,5µM*,-102*,-12%,nt
COc1ccc(-n2ncc3c(NC4CCCC4)ncnc32)cc1,32%,i,nt,-19%,-10%
OCCn1cc(-c2cnc3nnn(Cc4ccc5ncccc5c4)c3n2)cn1,nt,nt,nt,nt,-11%
O=C(N/N=C/c1c(O)ccc2ccccc12)c1ccc(Br)o1,0%,nt,91,-58%,2.8µM*
SMILES,TGFb inhibitor,S2 tox,IL-1B inflam inh,HepG2 tox,ATXN2 expr inh
CN(C)C(=O)COC(=O)c1ccccc1OCC(=O)Nc1ccc(Br)cc1,4%,nt,nt,-5%,nt
O=C(Nc1cccc(Cl)c1Cl)c1ccncc1,-2%,i,-51*,-13%,-4%
CCc1ccccc1NC(=O)C(=O)c1cc(C)n(-c2ccccc2F)c1C,-17%,i,nt,-25%,85%
CCN(C(=O)c1cc2c(=O)n(CC)c3ccccc3c2s1)c1cccc(C(F)(F)F)c1,-20%,i,nt,-19%,8%
CCOC(=O)c1cc(-c2ccccc2)nc2nc(N(CC)CC)sc12,5%,i,-54*,-6%,46%
CC(C)Cn1c(=O)c2ccccc2n2c(CCC(=O)Nc3cccc(Cl)c3)nnc12,3%,nt,nt,-3%,nt
c1ccc(-n2cc(CNCCc3cscn3)c(-c3ccc4c(c3)OCO4)n2)cc1,1%,i,-73*,-30%,-14%
O=C(CN1CC[n+]2c(-c3cccs3)csc21)c1ccc(-c2ccccc2)cc1,-8%,i,-89*,-22%,-13%
Cc1ccc(NC(=O)c2ccc(CN3CC(=O)N4CCCCC4C3=O)cc2)cc1C (centres undefined),-4%,nt,nt,-8%,nt
CCn1nc(C)c2c(-c3ccccc3)cc(=O)n(C(C)C(=O)NCCC(C)C)c21 (centres undefined),-1%,i,nt,-18%,-9%
O=[N+]([O-])c1cc(C(F)(F)F)ccc1NCCCCNS(=O)(=O)c1ccc(Cl)cc1,?,?,-56*,10µM*,?
COc1ccc(S(=O)(=O)N2CCOCC2)cc1Br,0%,i,7,10%,3%
CN(C(=O)c1cccc(C(F)(F)F)c1)C1CCCc2ccccc21 (centres undefined),-9%,i,20,4%,-17%
O=C(CC(c1cccs1)N1Cc2ccccc2C1=O)Nc1ccccc1 (centres undefined),0%,i,nt,-2%,12%
O=C1NC[C@@H](Cc2ccc(O)cc2)N(CCCCC2CCCCC2)C1=O,nt,i,0,nt,-4%
COc1ccc(-c2nc3c4ccccc4n(CC(=O)N4CCN(c5ccccc5OC)CC4)c(=O)n3n2)cc1,-2%,i,nt,-11%,-7%
CCC(=O)c1cn(CC(=O)Nc2c(C)cccc2C)c2ccccc12,-5%,i,0,2%,6%
COc1ccc(CNC(=O)CCC2N=C3c4ccccc4N=C(SCc4ccc(F)cc4)N3C2=O)cc1 (centres undefined),?,?,nt,-27%,-25%
OC(CN1CCN(c2cccc(Cl)c2)CC1)c1ccccc1 (centres undefined),-25%,i,32,-26%,-3%
COCCCNCCCOc1ccc(Cl)cc1C(C)(C)C,?,?,-89*,16µM*,?
NS(=O)(=O)c1cccc(NC(=O)CSc2ncc(C(F)(F)F)cc2Cl)c1,-16%,i,-111*,-37%,-7%
Cc1occc1-c1nnc(SCC(=O)Nc2ccccc2)n1C,3%,i,-13,-2%,0%
